Bioassay records (PubChem BioAssay)
DNA FID counter – compounds displacing fluorescent DNA intercalator, primary screen, artefact control for HCV NS3 helicase inhibitor project, biochemical, FID fluorescence | DNA fluorescent intercalator displacement | inhibition, % at 7.9 µM | 290,000 tested, 0.17% active; in the data active means inhibition above about 37%;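 further: 0% = vehicle and 100% = reference compound; higher means more ethidium bromide displaced from hairpin DNA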
beta cell repl – inducers of MIN6 beta-cell proliferation, primary screen, ATP luminescence, uHTS | MIN6 cells proliferation, ATPlite luminescence, 48 h; cells starved in 0.2% serum; 100% = growth in 10% serum | proliferation, % at 10 µM | 330,000 tested, 0.29% active;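 active means compounds whose signal lies at least 3.5 SD above the mean of all wells on their plate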;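 further: 0% = DMSO-treated cells in low-serum medium and 100% = 10% serum control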
PREPL inh – PREPL enzyme inhibitors, primary screen, biochemical, fluorescence polarization; recombinant PREPL, fluorescence polarization activity-based probe; inhibition, % at 5.96 µM; 320,000 tested, 0.68% active; AID 2751, 2010; in the data active means inhibition above about 43%;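 further: 0% = enzyme with DMSO and 100% = wells lacking enzyme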
Target sequence (Q4J6C6 whole entry, looked up): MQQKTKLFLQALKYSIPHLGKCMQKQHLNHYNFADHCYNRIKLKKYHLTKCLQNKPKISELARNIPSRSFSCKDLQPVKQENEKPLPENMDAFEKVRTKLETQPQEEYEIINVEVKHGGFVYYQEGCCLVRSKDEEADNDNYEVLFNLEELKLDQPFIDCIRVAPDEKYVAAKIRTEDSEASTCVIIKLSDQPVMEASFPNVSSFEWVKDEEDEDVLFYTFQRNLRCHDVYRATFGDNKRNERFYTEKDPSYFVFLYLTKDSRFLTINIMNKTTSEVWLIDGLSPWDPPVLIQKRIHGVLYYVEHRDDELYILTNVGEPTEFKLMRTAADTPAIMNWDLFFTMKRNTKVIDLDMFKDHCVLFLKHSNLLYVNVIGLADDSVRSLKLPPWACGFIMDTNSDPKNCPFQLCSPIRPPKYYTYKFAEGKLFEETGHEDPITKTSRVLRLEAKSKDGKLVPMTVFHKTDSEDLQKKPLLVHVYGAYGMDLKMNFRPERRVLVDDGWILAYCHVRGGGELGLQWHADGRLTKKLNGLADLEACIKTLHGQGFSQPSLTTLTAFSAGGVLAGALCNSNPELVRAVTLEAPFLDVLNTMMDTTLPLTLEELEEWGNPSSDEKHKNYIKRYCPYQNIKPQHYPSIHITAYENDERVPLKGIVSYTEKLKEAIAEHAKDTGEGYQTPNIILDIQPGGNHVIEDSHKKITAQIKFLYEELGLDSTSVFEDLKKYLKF
UBC13 inh – UBC13 polyubiquitin chain formation inhibitors, primary screen, biochemical, TR-FRET, uHTS. inhibition, % at 20 µM. 330,000 tested, 0.47% active; in the data active means inhibition above about 45%, passing the limit was not always enough
RAD54 inh – inhibitors of human RAD54 branch migration, primary screen, biochemical, fluorescence, single point | inhibition, % at 10.4 µM | RAD54 Holliday junction branch migration, FAM/BHQ fluorescence | DNA repair and recombination protein RAD54-like (Homo sapiens), Q92698 | AID 602329, 2012 | 360,000 tested, 0.14% active;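 active means mean normalized replicate activity at least 40 and at least half of replicates scoring 40 or more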;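 further: 0% = median of neutral control wells and 100% = median of positive control wells; inhibitors cause a drop in the FAM fluorescence signal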
RAD52 inh – RAD52 DNA annealing inhibitors, primary screen, biochemical, FRET, single point, set 2. DNA repair protein RAD52 homolog (Homo sapiens), P43351. recombinant RAD52 DNA annealing, FRET fluorescence. inhibition, % at 18.7 µM. 360,000 tested, 0.46% active;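 active means every replicate showing at least 50% inhibition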
Casp3 counter – CASP3 inhibitor validation, counterassay for project on UBE2N polyubiquitination blockers, biochemical, one dose. shares compounds with UBC13 inh. Recombinant caspase-3, Caspase-Glo 3/7 luminescence, 60 min. inhibition, % at 20 µM. 1,400 tested, 4% active. AID 488856, 2010;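 active means mean inhibition across replicates above about 26%, limit read from the data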;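 further: plate controls were DMSO with caspase-3 for no effect and DMSO wells lacking enzyme for full effect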
UBC13 confirm – UBC13 polyubiquitination inhibitors, single-point retest, confirmation, biochemical, TR-FRET, single concentration. shares compounds with UBC13 inh. inhibition, % at 10 µM. 1,400 tested, 68% active. AID 488859, 2010; in the data active means inhibition above about 45%
Numbers without * were called inactive; / = no result shown. Rows were chosen to be rich in hits. Some 1.3% of all compounds tested hit in one or more screens of this group.

SMILES | DNA FID counter | beta cell repl | PREPL inh | UBC13 inh | RAD54 inh | RAD52 inh | Casp3 counter | UBC13 confirm
O=C(O)CC(C(=O)O)N1C(=O)/C(=C/C=C/c2ccco2)SC1=S (stereo not given) | -0.2 | -1.9 | -3.9 | 73.9* | 12.6 | -133.8 | 2.2 | 47.7*
Cc1nc2ccccn2c1C(=O)N/N=C/c1ccccc1[N+](=O)[O-] | 0.9 | 4.6 | 11.9 | 63.3* | -1.2 | -17.7 | -5.1 | -3.1
COc1ccccc1CNC(=O)C[C@@H]1CC[C@H](NC(=O)CC2CC2)[C@@H](CO)O1 | / | / | / | / | -1.8 | -19.4 | / | /
CC(C)C#Cc1cnc2c(c1)C(=O)N([C@@H](C)CO)C[C@@H](C)[C@@H](CN(C)C(=O)Cc1ccncc1)O2 | / | / | / | / | 3.0 | 5.6 | / | /
COc1ccc(C[C@H]2CN3C(=NC[C@@H]3Cc3ccc(O)cc3)N2CCNC(=O)c2ccc(C)c(Br)c2)cc1 | 11.8 | -8.1 | 29.8 | 74.2* | -2.6 | 23.1 | 0.0 | 56.0*
COc1ccc2c(c1)oc(=O)c1cc(OC)ccc12 | -0.5 | 0.9 | -1.9 | -2.9 | -2.1 | -3.6 | / | /
CN(CCNC(=O)C1CCN(c2ncnc3c2nc2n3CCCCC2)CC1)Cc1ccccc1 | -1.9 | 4.8 | 3.8 | 91.0* | 3.2 | -4.8 | -0.8 | 106.1*
CN1CCN(C(=O)C[C@H]2CC[C@@H]3[C@H](COC[C@H](O)CN3Cc3cccc(Cl)c3)O2)CC1 | / | / | / | / | -0.4 | 6.7 | / | /
CCC(C)NC(=S)Nc1ccc2nc(N3CCN(CC)CC3)cc(C)c2c1 (stereo not given) | 29.6 | -1.5 | 1.1 | -7.1 | / | 44.5 | / | /
C/C=C/c1cnc2c(c1)C(=O)N([C@H](C)CO)C[C@H](C)[C@@H](CN(C)C(=O)C1CCOCC1)O2 | / | / | / | / | -8.2 | 0.7 | / | /
N=c1n(Cc2ccccc2)c2ccccc2n1CC(O)COc1ccc(Cl)cc1Cl (stereo not given) | 28.7 | -5.4 | / | 65.3* | / | 49.3 | -0.2 | 91.1*
CCCCCc1ccc(OCCCC[n+]2ccccc2)c(CCCCC)c1 | 22.8 | -5.7 | 14.2 | 59.1* | / | / | -4.4 | 84.4*
Cc1noc(C)c1S(=O)(=O)Nc1cccc2c1O[C@@H](CN(C)Cc1ccc(C(=O)Nc3ccccc3N)cc1)[C@@H](C)CN([C@@H](C)CO)C2=O | / | / | / | / | / | 3.8 | / | /
C[C@H]1CN([C@@H](C)CO)C(=O)c2cc(-c3ccccc3F)cnc2O[C@H]1CN(C)C(=O)C1CC1 | / | / | / | / | 5.5 | 3.6 | / | /
Cc1nc(N)sc1C(=O)N/N=C/c1cccnc1 | -13.9 | -1.2 | 9.9 | 92.2* | / | -18.0 | 24.2 | 107.8*
CCOC(=O)C1=C(c2ccccc2)NC(N)=NC1c1ccc(OCc2ccc(C(=O)OC)cc2)cc1 (stereo not given) | 13.0 | -6.1 | -16.2 | 54.6* | / | -9.5 | -4.0 | 92.4*
O=C(NCCCN1CCOCC1)c1ccc2c(=O)n(Cc3cccc(Br)c3)c(=S)[nH]c2c1 | 14.5 | 0.0 | -154.1 | 48.6* | 0.4 | / | -2.5 | 59.8*
NC1=NC[C@@H](CC2CCCCC2)N1CCc1cc(C(F)(F)F)cc(C(F)(F)F)c1 | / | -5.1 | 35.2 | 91.2* | 29.9 | / | -3.6 | 101.0*
COCCn1c(=S)[nH]c2cc(C(=O)NCCCN3CCOCC3)ccc2c1=O | 5.6 | -2.2 | 17.4 | 2.1 | 16.9 | 4.1 | / | /
Cc1ccc(Cn2c(SCC(=O)NCC3CCCO3)nc3ccsc3c2=O)cc1 (stereo not given) | -9.7 | 2.0 | 6.9 | 29.9 | / | -17.7 | / | /
Clc1ccc2c(c1)-c1nnc(Br)n1-c1ccccc1S2 | -19.4 | -1.5 | -10.2 | 2.9 | -5.7 | / | / | /
Nc1c(C(=O)NC2CCCC2)c2nc3ccccc3nc2n1/N=C/c1ccco1 | -2.0 | -4.3 | 3.4 | 10.0 | / | / | / | /
Cc1ccc(O)c(CNCCNCc2cc(C)ccc2O)c1 | / | -8.1 | 14.4 | 50.3* | 5.1 | -19.2 | -0.3 | 52.3*
C#CCOCCOCCOCCNc1nc(N2CCN(C(=O)[C@H](CCC(=O)O)n3cc(C(N)Cc4ccc(O)cc4)nn3)CC2)nc(N2CCN(C(=O)[C@H](Cc3cc4ccccc4[nH]3)n3cc(C(N)[C@H](C)CC)nn3)CC2)n1 (stereo not given in full) | 20.2 | 0.4 | 41.5 | 12.6 | 0.3 | / | / | /
CN(C)CCC(=O)C(Cc1ccccc1)c1ccccc1 (stereo not given) | / | -4.2 | -10.6 | 47.0* | -2.5 | -14.3 | 3.6 | 40.1
SMILES | DNA FID counter | beta cell repl | PREPL inh | UBC13 inh | RAD54 inh | RAD52 inh | Casp3 counter | UBC13 confirm
CCC(=O)N1C[C@@H](C)[C@H](OC)CN(C)C(=O)c2ccc(NC(=O)C3CC3)cc2OC[C@H]1C | / | / | / | / | 5.3 | -2.7 | / | /
C[C@H]1CN([C@@H](C)CO)S(=O)(=O)c2ccc(-c3cccc(F)c3)cc2O[C@H]1CN(C)CC1CC1 | / | / | / | / | 8.4 | 8.2 | / | /
Cc1cc(C(=O)OCC(=O)Nc2cccc([N+](=O)[O-])c2)c(C)o1 | / | 4.7 | 0.2 | 3.0 | 0.3 | -11.1 | / | /
O=C(C[C@H]1C=C[C@H](NS(=O)(=O)c2ccccc2)[C@@H](CO)O1)N1CCc2ccccc2C1 | / | / | / | / | -4.7 | -2.2 | / | /
CCC(=O)NC(c1ccco1)c1cc(Cl)c2ccccc2c1O (stereo not given) | / | -3.3 | 5.7 | 35.4 | -6.5 | -20.3 | / | /
CCCOC(=O)c1cccc(Nc2nc(-c3cccnc3)nc3ccccc23)c1 | -7.5 | -5.6 | -10.0 | 49.0* | / | -37.5 | -4.4 | 65.7*
O=C(NNC(=S)NC(=O)c1ccccc1[N+](=O)[O-])c1ccccc1Cl | -5.1 | -1.7 | 7.4 | 48.5* | / | -7.1 | 5.5 | 12.8
CCN(CC)CCNC(=O)c1ccc(NC(=O)c2cn(-c3ccc(F)cc3)nc2-c2cccc(OC)c2)cc1 | 33.0 | -4.2 | -17.9 | 92.0* | -1.8 | 1.8 | -2.5 | 115.2*
COc1ccc(-c2nnc(SCC(=O)Nc3cc(F)ccc3C)o2)cc1 | -3.9 | -3.3 | -5.5 | 47.3* | 9.8 | -3.0 | -0.7 | 35.4
COc1cccc(NC(=O)N(C)C[C@H]2Oc3cc(C#CC4(O)CCCC4)ccc3S(=O)(=O)N([C@@H](C)CO)C[C@H]2C)c1 | / | / | / | / | -2.4 | 16.6 | / | /
COc1ccc(Cl)cc1/C=N/NC(=O)c1c(-c2ccccc2)noc1C | -30.6 | 7.8 | / | 55.8* | 6.7 | -5.9 | 2.4 | 42.7
CSCCC(NC(=O)c1ccccc1Br)C(=O)NNC(=O)c1csc(N2CCOCC2)n1 (stereo not given) | / | -0.9 | -5.3 | 49.9* | 4.5 | -1.1 | -0.6 | 52.0*
COc1ccc2cc3cc(C(=O)NCCN4CCc5ccccc5C4)oc3nc2c1 | 16.0 | 0.5 | -10.8 | 4.7 | 30.8 | / | / | /
C/C=C1\COC(C(=O)NCCN2CCCC2)(C(F)(F)F)C=C1C=C1CCCCC1 (stereo not given) | / | -8.1 | -13.4 | 55.0* | 2.6 | -44.2 | -1.4 | 52.2*
